DUX4 txn inh: inhibitors of DUX4-driven ZSCAN4 reporter expression, primary screen, 293T cells, Gaussia and Italica luciferase; 293T-iDUX4 ZSCAN4-Gaussia luciferase reporter, 24 h; active compounds read low; activity change, negative = inhibition, % (no concentration beside the values); 37,000 tested, 0.8% active; AID 1224904, 2016;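 active = mean inhibition of at least 10% in the main channel, exceeding the control channel by a set limit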;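 also: 0% = median of neutral control wells and -100% = median of positive control wells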
* = called active by the depositor; ! = not active in a repeat. Shown is part of a subset that was picked to be rich in hits.

What do the screens show for `COc1ccc(NC(=O)Nc2ccc3c(c2)[C@H]2C[C@@H](CC(=O)NCCc4ccccc4)O[C@@H](CO)[C@H]2O3)cc1`?
DUX4 txn inh: -1

Results for OC[C@H]1[C@@H](c2ccc(C#Cc3cccnc3)cc2)[C@H]2CN(Cc3ccccc3F)CCCCN21 ?
DUX4 txn inh: -43*

How did C[C@@H]1CN([C@@H](C)CO)C(=O)c2ccccc2-c2ccccc2CO[C@@H]1CN(C)Cc1ccc(-c2ccccc2)cc1 do in these assays?
DUX4 txn inh: -29*

What do the screens show for `CO[C@@H]1CN(C)C(=O)c2ccc(NS(C)(=O)=O)cc2OC[C@H](C)N(Cc2ccccc2)C[C@@H]1C`?
DUX4 txn inh: 6

What do the screens show for `COc1ccc2c3c(n(C)c2c1)[C@@H](CO)N(CC1CC1)CC31CCN(C(=O)c2ccccc2)CC1`?
DUX4 txn inh: -32*

Results for CC(=O)N(C)C[C@H]1OCc2ccccc2-c2c(n(C)c3ccccc23)C(=O)N([C@H](C)CO)C[C@@H]1C ?
DUX4 txn inh: 10

How did O=C(Nc1ccccc1F)N1CCCCN2[C@H](CO)[C@@H](c3ccc(C#Cc4cccnc4)cc3)[C@H]2C1 do in these assays?
DUX4 txn inh: -3

What do the screens show for `CCCNC(=O)N1CC2(C1)CN(Cc1ccccc1)[C@@H](CO)c1[nH]c3cc(OC)ccc3c12`?
DUX4 txn inh: -10*

What do the screens show for `COc1ccc(NC(=O)N2C[C@@H]3N[C@H](C2)C3c2ccc(-c3cccnc3)cc2)cc1` (some centres not stated)?
DUX4 txn inh: 16

What do the screens show for `COc1ccc2c3c(n(C)c2c1)[C@@H](CO)N(C(C)=O)CC31CN(Cc2cccnc2)C1`?
DUX4 txn inh: 19

How did CCC(=O)N1CC2(C1)[C@H](c1ccccc1)[C@@H](CO)N2CC1CCCC1 do in these assays?
DUX4 txn inh: 3

How did O=C(C1CCCC1)N1CC2(C1)[C@@H](c1ccccc1)[C@H](CO)N2Cc1ccccc1F do in these assays?
DUX4 txn inh: -7

What do the screens show for `CO[C@@H]1CN(C)C(=O)c2cc(NC(=O)Nc3cccc(Cl)c3)ccc2OC[C@H](C)N(C(=O)Nc2c(C)noc2C)C[C@H]1C`?
DUX4 txn inh: 5

How did CN(C)C(=O)c1ccc(-c2ccc(C3[C@@H]4CN(C(=O)Nc5ccc(Cl)cc5)C[C@H]3N4)cc2)cc1 (some centres not stated) do in these assays?
DUX4 txn inh: 16

Results for O=C(C[C@@H]1C[C@@H]2c3cc(NC(=O)Nc4ccc(C(F)(F)F)cc4)ccc3O[C@@H]2[C@H](CO)O1)NCc1ccc(Cl)cc1 ?
DUX4 txn inh: 3

Results for O=S(=O)(Cc1ccccc1)N1CCCCN2[C@H](CO)[C@@H](c3ccc(-c4ccc(F)cc4)cc3)[C@@H]2C1 ?
DUX4 txn inh: -32*

How did COc1ccc2c3c(n(C)c2c1)[C@@H](CO)N(S(C)(=O)=O)CC31CCN(C(=O)C2CCCC2)CC1 do in these assays?
DUX4 txn inh: 15

Results for O=C(Nc1cccc(F)c1)N1CCCCN2[C@H](C1)[C@@H](c1ccc(C#Cc3cccnc3)cc1)[C@@H]2CO ?
DUX4 txn inh: 0

What do the screens show for `COc1ccc(CN2CC3(CCN(C(C)=O)CC3)c3c(n(C)c4cc(OC)ccc34)[C@H]2CO)cc1`?
DUX4 txn inh: 6

What do the screens show for `O=C(C[C@H]1C[C@H]2c3cc(NC(=O)Cc4ccncc4)ccc3O[C@H]2[C@H](CO)O1)NCCc1ccccc1`?
DUX4 txn inh: -21*

Results for OC[C@@H]1Nc2ccc(-c3ccc(F)cc3)cc2[C@H]2[C@@H]1CCN2Cc1ccc(F)cc1 ?
DUX4 txn inh: -3

How did O=C(Cc1cccnc1)N1CC2(C1)[C@@H](c1ccccc1)[C@@H](CO)N2C(=O)C1CCCC1 do in these assays?
DUX4 txn inh: -5

What do the screens show for `COc1ccc2c3c(n(C)c2c1)[C@H](CO)N(CC1CC1)CC31CN(C(=O)NC2CCCC2)C1`?
DUX4 txn inh: 2

How did Cc1ccccc1-c1ccc([C@@H]2[C@@H](CO)N3CCCCN(S(=O)(=O)Cc4ccccc4)C[C@H]23)cc1 do in these assays?
DUX4 txn inh: -45*

Results for Cc1ccc(S(=O)(=O)N2C[C@@H]3N[C@H](C2)C3c2ccc(-c3cccc(C#N)c3)cc2)cc1 (some centres not stated) ?
DUX4 txn inh: -43*!

What do the screens show for `CC1C=NC(S(=O)(=O)N2CC[C@@H]3[C@H](CO)N(C)c4ccc(C#Cc5ccccc5)cc4[C@@H]32)=N1` (some centres not stated)?
DUX4 txn inh: -4

What do the screens show for `COc1ccccc1-c1ccc([C@H]2[C@@H](CO)N(C(=O)C3CC3)C23CN(C(C)=O)C3)cc1`?
DUX4 txn inh: 4

What do the screens show for `COC(=O)C[C@H]1CC[C@H]2[C@@H](COc3ccc(NC(=O)Nc4ccc(Cl)cc4)cc3C(=O)N2C)O1`?
DUX4 txn inh: 1

How did C[C@H]1CN([C@@H](C)CO)C(=O)CCCn2nncc2CO[C@@H]1CN(C)Cc1ccc(O)cc1 do in these assays?
DUX4 txn inh: 0

What do the screens show for `COc1ccc2c3c(n(C)c2c1)[C@H](CO)N(Cc1ccncc1)CC31CN(C(=O)NC(C)C)C1`?
DUX4 txn inh: 8

Results for CO[C@@H]1CN(C)C(=O)c2ccc(NC(C)=O)cc2OC[C@@H](C)N(C(=O)c2ccccc2)C[C@H]1C ?
DUX4 txn inh: 0

Results for O=C1N[C@H](Cc2ccccc2)COCc2cn(nn2)CC[C@@H]1Cc1cccc(F)c1 ?
DUX4 txn inh: -6

Results for COc1ccc2c3c(n(C)c2c1)[C@H](CO)N(C(=O)C1CC1)CC31CN(C(=O)C2CCOCC2)C1 ?
DUX4 txn inh: 14

How did CCCNC(=O)N1CC2(CN(C(=O)CCC)C2)c2c(n(C)c3cc(OC)ccc23)[C@@H]1CO do in these assays?
DUX4 txn inh: 5

What do the screens show for `O=C(C[C@H]1C[C@H]2c3cc(NC(=O)Cc4ccncc4)ccc3O[C@H]2[C@H](CO)O1)NCc1ccc2c(c1)OCO2`?
DUX4 txn inh: -3

How did Fc1cccc(CN2[C@@H]3CNC[C@H]2C3c2ccc(-c3ccccc3)cc2)c1 (some centres not stated) do in these assays?
DUX4 txn inh: 16

Results for C[C@H]1CN([C@@H](C)CO)C(=O)c2c(c3ccccc3n2C)-c2ccccc2CO[C@@H]1CN(C)Cc1ccc(-c2ccccc2)cc1 ?
DUX4 txn inh: -41*

Results for COc1ccc(S(=O)(=O)N(C)C[C@@H]2OCCCC[C@H](C)Oc3ccc(NC(=O)Nc4cccc5ccccc45)cc3C(=O)N([C@H](C)CO)C[C@H]2C)cc1 ?
DUX4 txn inh: -5

What do the screens show for `CCCN1[C@@H]2Cn3c(ccc(-c4ccc(OC)cc4)c3=O)[C@H]1[C@@H](C(=O)NCC)[C@@H]2CO`?
DUX4 txn inh: 1

Results for C/C=C/c1ccc(C2[C@@H]3CN(Cc4ccc5c(c4)OCO5)C[C@H]2N3)cc1 (some centres not stated) ?
DUX4 txn inh: -10

How did O=C(C[C@H]1C[C@@H]2c3cc(NC(=O)C4CCOCC4)ccc3O[C@@H]2[C@H](CO)O1)NCc1ccc2c(c1)OCO2 do in these assays?
DUX4 txn inh: -1

Results for C[C@@H]1CN([C@@H](C)CO)C(=O)c2c(c3ccccc3n2C)-c2ccccc2CO[C@H]1CN(C)Cc1ccncc1 ?
DUX4 txn inh: -6

What do the screens show for `COc1cc(CN2CC3(CCN(C(=O)NC(C)C)CC3)c3c(n(C)c4cc(OC)ccc34)[C@H]2CO)cc(OC)c1`?
DUX4 txn inh: 1

Source: PubChem (Broad Institute)
